# G9a block = blocks human histone lysine methyltransferase G9a; Q96KQ7; G9a H3K9 monomethylation, AlphaScreen, 2 h; Potency, µM (titrated, usually from 102 µM), hits mostly inhibitors; 350,000 compounds, 8.8% hits; also: nearly all actives have a fitted effect of over 75% in size
# Target sequence (Q96KQ7 913-1193 limits assumed): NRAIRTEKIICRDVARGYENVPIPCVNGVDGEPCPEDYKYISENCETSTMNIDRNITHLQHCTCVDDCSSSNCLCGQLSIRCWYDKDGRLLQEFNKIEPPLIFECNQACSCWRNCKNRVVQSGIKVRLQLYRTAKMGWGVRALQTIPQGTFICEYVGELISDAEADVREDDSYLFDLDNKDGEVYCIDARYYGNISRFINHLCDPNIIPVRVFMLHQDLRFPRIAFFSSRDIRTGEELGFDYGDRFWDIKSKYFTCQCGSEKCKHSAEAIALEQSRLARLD
#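 Compounds were preincubated with 20 nM G9a for 15 min, after which biotinylated H3K9 peptide (500 nM) and SAM (20 uM) started a 2 h room-temperature reaction. Monomethylated product was quantified by antibody-based AlphaScreen chemiluminescence.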
# JMJD2A Tudor = inhibitors of human JMJD2A Tudor domain | 390,000 compounds, 4.4% hits | AID 504339 | O75164 | Potency, µM (titrated, usually from 114 µM), usual class: inhibitors | AlphaScreen JMJD2A-Tudor / H3K4me3 peptide binding; also: nearly all actives have a fitted effect of over 50% in size
# L3MBTL1 block = blocks human L3MBTL1 | 230,000 compounds, 0.66% hits | AID 485360 | Potency, µM (titrated, usually from 57.1 µM), usual class: inhibitors | AlphaScreen L3MBTL1–H3K9me1 peptide binding | Q9Y468; also: nearly all actives have a fitted effect of over 60% in size
#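 L3MBTL1 (50 nM) pre-complexed 30 min with biotinylated H3(1-15)K9me1 peptide (75 nM), then compounds added for 30 min at room temperature; AlphaScreen streptavidin donor/nickel chelate acceptor beads (10 ug/mL final) read after 30 min dark incubation.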
# HP1b binding inh = HP1-beta chromodomain-methylated histone interaction inhibition; P83916; Potency, µM (titrated, usually from 114 µM), hits mostly inhibitors; AlphaScreen HP1-beta / biotin-H3K9me3 peptide binding; 390,000 compounds, 0.56% hits; also: nearly all actives have a fitted effect of over 70% in size
# Target sequence (P83916 whole entry, looked up): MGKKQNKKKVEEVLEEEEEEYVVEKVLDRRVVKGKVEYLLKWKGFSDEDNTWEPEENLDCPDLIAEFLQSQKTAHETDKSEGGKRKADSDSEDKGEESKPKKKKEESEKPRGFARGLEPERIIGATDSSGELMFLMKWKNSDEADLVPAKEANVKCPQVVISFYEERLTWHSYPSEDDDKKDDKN
#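 Compound inhibition of the preformed complex between 50 nM HP1-beta and 50 nM biotinylated H3K9me3 peptide was read by AlphaScreen. Buffer was PBS pH 7.4 with 0.01% Tween-20. Incubations ran 30 min at room temperature, with 10 ug/mL donor/acceptor beads.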
# BAZ2B block = blocks human BAZ2B; Q9UIF8; AlphaScreen BAZ2B-H3K14Ac peptide displacement; Potency, µM (highest dose often 114 µM), hits mostly inhibitors; 360,000 compounds, 4.4% hits; AID 504333; also: nearly all actives have a fitted effect of over 60% in size
#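 Multi-concentration screen (max 110 uM) measuring displacement of acetylated histone H3 peptide from BAZ2B by AlphaScreen, using 50 nM protein, 50 nM peptide and 10 ug/mL streptavidin donor plus Ni-chelate acceptor beads.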
# 12-hLO 8HQ R1 = blocks human 12-lipoxygenase product formation in cuvette. shares compounds with BAZ2B block. purified 12-hLO, cuvette UV 234 nm product formation. Potency, µM, actives largely listed as inhibitors. 35 compounds, 60% hits. AID 2163;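 active = compounds that slowed 12-hLO product formation enough to yield a measured IC50 potency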
# JMJD2E inh = inhibitors of human JMJD2E demethylase, 8HQ series round 1 | shares compounds with BAZ2B block | JMJD2E demethylase, FDH-coupled NADH fluorescence (FDH is formaldehyde dehydrogenase) | Potency, µM (top dose mostly 57 µM), hits mostly inhibitors | 130 compounds, 89% hits
# ME-1 growth = reduces ME-1 leukemia cell proliferation; shares compounds with BAZ2B block; ME-1 cell proliferation, ATP luminescence, 48 h; Potency, µM (highest dose often 56.1 µM), hits mostly inhibitors; 140 compounds, 20% hits
# A number is an active result; i = inactive; ? = inconclusive; nt = no result shown; [ ] = remark or other dose. Rows were chosen to be rich in hits. Some 11% of all compounds tested hit in one or more screens of this group. Unless noted, calls follow the shape of the dose curve; as a rule, active = well fitted curve in the direction sought with a large enough effect; inconclusive = small, poorly fitted or top-dose-only effect, or another doubt; inactive = no such curve, though single readings can be large; an effect the other way counts as inactive or inconclusive.
SMILES,G9a block,JMJD2A Tudor,L3MBTL1 block,HP1b binding inh,BAZ2B block,ME-1 growth,others
CC(=O)NC(C)c1cc(Cl)c2cccnc2c1O (configuration not stated),i[12.7 µM],79.4µM,?,i,35.5µM,nt,12-hLO 8HQ R1=i;JMJD2E inh=28.9µM
COc1cccc2c1C(=O)c1c(O)c3c(c(O)c1C2=O)C[C@@](O)(C(C)=O)C[C@@H]3O[C@H]1C[C@H](N)[C@H](O)[C@H](C)O1,35.5µM,?,i,i,35.5µM,0.251µM,
CCC(=O)NC(C)c1cc(Cl)c2cccnc2c1O (configuration not stated),i[12.7 µM],79.4µM,?,i,31.6µM,nt,12-hLO 8HQ R1=50µM;JMJD2E inh=28.9µM
C=C1c2cccc(O)c2C(O)=C2C(=O)[C@@]3(O)C(O)=C(C(N)=O)C(=O)[C@@H](N(C)C)[C@@H]3[C@@H](O)[C@H]12,3.98µM,nt,nt,nt,nt,i,
CC(=O)Nc1ccc2nc(SCCOc3ccccc3Cl)sc2c1,i,i,nt,i,i,nt,
c1ccc(Nc2nc(-c3cccs3)cs2)nc1,?,i[11.4 µM],i,i,?,nt,
CO/N=C1\CN(c2nc3c(cc2F)c(=O)c(C(=O)O)cn3C2CC2)CC1CN (configuration not stated),i[2.33 µM],nt,nt,nt,nt,?,
CCC(=O)NC(c1cccs1)c1cc([N+](=O)[O-])c2cccnc2c1OC (configuration not stated),?,nt,i,nt,?,nt,12-hLO 8HQ R1=i;JMJD2E inh=4.57µM
Nc1c(C(=O)NCC2CCCO2)sc2nc3c(c(-c4ccco4)c12)CC/C3=C\c1ccco1 (configuration not stated),8.91µM,2µM,3.16µM,?,8.91µM,?,
COc1cccc2c1NC(C(=O)O)C1CC=CC21 (configuration not stated),2.51µM,8.91µM,1.26µM,20µM,3.55µM,?,
O=c1c(O)cccc2cc(O)c(O)c(O)c12,0.562µM,0.891µM,0.562µM,?,0.794µM,?,
Cc1nn(-c2ccccc2)c2sc(C(=O)Nc3cccc(Br)c3)cc12,i,i,nt,i,i,nt,
CCc1ccc(C(=O)c2cn(CC(=O)Nc3cc(F)ccc3F)c3nc(C)ccc3c2=O)cc1,i,?,nt,i,i,nt,
CCCCCCCCCCCCCCCC(=O)OCC(COP(=O)(O)OCC[N+](C)(C)C)OC(=O)CCCCCCCCCCCCCCC (configuration not stated),i[12.7 µM],nt,nt,nt,nt,nt,
CCOc1ccc(CCNC(=O)c2nn(C)c3c2CSc2ccccc2-3)cc1,i,i,nt,i,i,nt,
COc1ccc(/C=N/NC(=O)CN2CCCC2)cc1,i,i,i,i,i,nt,
Cc1cc(=O)cc2oc3cc(N)c(-c4c(C)cc(O)cc4O)c(C)c3nc1-2,nt,nt,nt,nt,nt,i,
CC(=O)NCc1cc(Cl)c2cccnc2c1O,i[12.7 µM],nt,22.4µM,nt,10µM,nt,12-hLO 8HQ R1=i;JMJD2E inh=20.4µM
O=C(c1cccc(F)c1)N1CCC(c2c[nH]c3ccccc23)(c2c[nH]c3ccccc23)CC1,i,i,nt,i,i,nt,
CN(Cc1cccs1)C(=O)COC(=O)CNC(N)=O,i,i,nt,i,i,nt,
O=C1CSC(=S)N1/N=C/c1ccc(O)c(O)c1O,1.26µM,3.16µM,1.12µM,1.78µM,2.82µM,?,
CC(C)(C)c1ccc(NC(=O)C2=CC=CN3CCS(=O)(=O)N=C23)cc1,i[2.33 µM],i,i,i,i,nt,
CCC(C)C(=O)Nc1nc(C)c(-c2csc(Nc3ccc(Cl)cc3)n2)s1 (configuration not stated),i[0.501 µM],?,i,i,?,nt,
CCN(CC)CC(C)OC(=O)c1ccccc1Cl (configuration not stated),i,i,nt,i,i,nt,
CCc1cccc(NC(=O)CCCCCC2NC(=O)NC2C)c1 (configuration not stated),1.26µM,0.316µM,nt,0.794µM,0.794µM,i,
SMILES,G9a block,JMJD2A Tudor,L3MBTL1 block,HP1b binding inh,BAZ2B block,ME-1 growth,others
COCCn1c(=N)c(S(=O)(=O)c2ccc(F)cc2)cc2c(=O)n3ccccc3nc21,i,i,nt,i,i,nt,
COc1ccc(Oc2nc(-c3ccccn3)ncc2OC)cc1,?,89.1µM,?,i,28.2µM,?,
CCCOc1cccc(-c2cc(-c3n[nH]c(=S)n3CC)c3ccccc3n2)c1,i[0.0925 µM],?,i,i,?,nt,
O=C1c2ccccc2C(=O)c2c(Nc3ccc(CCO)cc3)ccc(O)c21,3.55µM,8.91µM,5.62µM,8.91µM,1.78µM,?,
O=C(O)c1cccnc1C(=O)O,3.55µM,0.891µM,?,i,6.31µM,i,
COc1ccc(C(CC(=O)Nc2cccc(C)c2C)N2Cc3ccccc3C2=O)cc1 (configuration not stated),i,i,nt,i,i,nt,
COc1ccccc1N1CCN(C(=O)COc2cccc3ccccc23)CC1,i,i,nt,i,i,nt,
CC(=O)c1sc(C(=O)O)c(-c2ccco2)c1-c1ccco1,nt,i,?,i,i,nt,
O=C(O)c1cc(O)c2c(c1)[C@H]([C@H]1c3cc(C(=O)O)cc(O)c3C(=O)c3c(O[C@@H]4OC(CO)C(O)C(O)C4O)cccc31)c1cccc(O[C@@H]3OC(CO)C(O)C(O)C3O)c1C2=O (some centres not stated),i[2.33 µM],nt,nt,nt,nt,i,
COCCCN1CCN(C2Cc3ccccc3Sc3ccc(Cl)cc32)CC1 (configuration not stated),?,22.4µM,i,i,?,i,
S=C(NCc1ccccc1)Nc1cccc(Cl)c1,i,i,i,i,i,nt,
CC(=O)NC(c1ccco1)c1cc(F)c2cccnc2c1O (configuration not stated),i[12.7 µM],56.2µM,14.1µM,i,20µM,nt,12-hLO 8HQ R1=5µM;JMJD2E inh=28.9µM
C=CCc1ccc(OCC(O)CN2CCCCC2)c(OC)c1 (configuration not stated),?,i,i,i,i,nt,
Brc1ccc(Cn2c(-c3ccc(Br)o3)nc3ccccc32)o1,39.8µM,i,i,i,12.6µM,?,
COc1ccc(C2CC(=O)C(C=NCCN3CCN(C(=S)Nc4ccccc4)CC3)=C(O)C2)cc1OC (configuration not stated),?,i,nt,i,i,nt,
CC(=O)NC(c1cccs1)c1cc(F)c2cccnc2c1O (configuration not stated),i[12.7 µM],79.4µM,?,i,25.1µM,nt,12-hLO 8HQ R1=2µM;JMJD2E inh=28.9µM
CC(=O)NC(c1ccco1)c1cc(Cl)c2ccc(Cl)nc2c1O (configuration not stated),?,i,i,i,i,nt,12-hLO 8HQ R1=i;JMJD2E inh=i
